PAFAH1B3 FP inh: blocks human PAF acetylhydrolase 1B catalytic subunit 3; Q15102; recombinant PAFAH1B3, FP-rhodamine probe, fluorescence polarization; inhibition, % at 3.39 µM; 0.28% of 340,000 active; AID 492972;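 active means inhibition above the screen-wide average of all tested compounds plus 3 SD, cut at about 25% in these data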;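 further: 0% = enzyme with DMSO only and 100% = wells lacking PAFAH1B3 protein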
Target sequence (Q15102 whole entry, looked up): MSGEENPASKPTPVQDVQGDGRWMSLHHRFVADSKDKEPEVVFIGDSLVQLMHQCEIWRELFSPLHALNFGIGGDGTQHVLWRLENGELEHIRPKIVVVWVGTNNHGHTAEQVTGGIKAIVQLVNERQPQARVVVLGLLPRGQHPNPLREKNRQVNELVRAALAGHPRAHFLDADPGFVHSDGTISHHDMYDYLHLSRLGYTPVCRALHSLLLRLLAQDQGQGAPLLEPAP
PAFAH1B2 inh: blocks human PAF acetylhydrolase 1b catalytic subunit 2. recombinant PAFAH1B2, FP-rhodamine activity probe, fluorescence polarization. inhibition, % at 3.39 µM. 1.2% of 340,000 active;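 active means inhibition above the mean of all tested compounds plus 3 SD, cut at about 24% in these data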;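 further: 0% = enzyme with DMSO and 100% = wells lacking PAFAH1B2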
Target sequence (P68402 whole entry, looked up): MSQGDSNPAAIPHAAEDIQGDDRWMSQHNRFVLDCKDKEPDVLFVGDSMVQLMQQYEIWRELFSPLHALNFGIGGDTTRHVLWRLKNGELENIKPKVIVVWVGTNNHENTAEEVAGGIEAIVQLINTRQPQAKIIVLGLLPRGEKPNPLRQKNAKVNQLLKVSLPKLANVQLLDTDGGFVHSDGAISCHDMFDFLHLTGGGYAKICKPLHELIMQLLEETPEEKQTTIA
pPAFAH inh: pPAFAH (human) enzyme inhibition; Q13093; recombinant pPAFAH, FP-rhodamine probe fluorescence polarization; inhibition, % at 3.39 µM; 1.5% of 330,000 active;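 active means inhibition above the mean inhibition across the screen plus 3 SD, cut at about 25% in these data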;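 further: inhibitors block binding of the rhodamine activity-based probe so polarization drops; 0% = enzyme with DMSO and 100% = wells lacking pPAFAH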
PAFAH2 FP inh: PAFAH2 (human) inhibition; inhibition, % at 3.39 µM; AID 492956; 0.99% of 340,000 active; recombinant PAFAH2, FP-rhodamine activity probe, fluorescence polarization; Q99487;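 active means inhibition above the mean over all tested compounds plus 3 SD, cut at about 30% in these data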;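 further: inhibitors block probe labeling of enzyme so polarization drops; 0% = enzyme with DMSO and 100% = wells lacking PAFAH2 protein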
Fam108B counter: blocks mouse Fam108B hydrolase in RBBP9 counter-screen. recombinant Fam108B, FP-Rh probe fluorescence polarization. 0.33% of 300,000 active. inhibition, % at 9.51 µM;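 active means inhibition above the screen mean inhibition plus 3 SD, computed separately per campaign, cut at about 18% in these data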;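 further: inhibitors lower polarization as less probe binds the enzyme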
PME-1 inh: PME-1 (human) inhibition. 0.53% of 320,000 active. AID 2130. recombinant PME-1, FP-Rh probe fluorescence polarization. inhibition, % at 5.9 µM. Q9Y570;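 active means inhibition above the campaign mean of all compounds plus 3 SD, cut at about 26% in these data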;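 further: competitive labeling of PME-1 active site by serine hydrolase directed probe; 0% = PME-1 with DMSO and 100% = wells lacking PME-1 enzyme; inhibitors block probe labeling so polarization falls and inhibition rises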
PAFAH2 FP conf: PAFAH2 (human) inhibition, confirmed. shares compounds with PAFAH2 FP inh. recombinant PAFAH2, FP-rhodamine activity probe, fluorescence polarization. inhibition, % at 3.39 µM. 65% of 2,300 active. AID 493030;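 active means mean inhibition over three repeats above a set limit taken from the earlier primary screen, cut at about 30% in these data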;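 further: inhibitor blocks binding of rhodamine activity probe so polarization falls; 0% = enzyme with DMSO and 100% = wells lacking PAFAH2 protein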
The depositor's hits bear a star; . = no result shown. Rows were chosen to be rich in hits. Some 2.9% of all compounds tested hit in one or more screens of this group.

SMILES	PAFAH1B3 FP inh	PAFAH1B2 inh	pPAFAH inh	PAFAH2 FP inh	Fam108B counter	PME-1 inh	PAFAH2 FP conf
COc1ccc(C(=O)OCC(=O)Nc2sccc2C(N)=O)cc1OC	0.6	9.0	2.9	22.0	0.5	-4.5	.
CC(=O)c1ccc(NC(=O)c2ccc(CNc3c(N4CCCC4)c(=O)c3=O)cc2)cc1	-5.1	7.3	6.8	62.4*	-3.5	-1.6	65.0*
O=C(c1ccccc1)n1ccc(-c2cccs2)n1	-2.0	0.8	1.2	43.3*	-0.4	3.3	23.4
COc1ccc(CCNC(=O)C2CCC(=O)N(C3CCCCCC3)C2)cc1 (stereo not given)	8.8	2.3	-5.6	-0.3	-1.1	-3.2	.
O=C(COC(=O)c1ccccc1C(=O)c1ccccc1)Nc1cccc([N+](=O)[O-])c1	-5.2	7.2	18.8	88.6*	1.0	-0.5	82.0*
CC(C)N(C(=O)COC(=O)c1ccc(Cl)nc1)C(C)C	7.2	-2.1	1.4	1.8	-0.2	3.6	.
Cn1c(=O)c2c(nc(Oc3ccccc3Br)n2C)n(C)c1=O	7.5	3.4	.	6.6	.	.	.
COc1ccc(CNCCC2(C(C)C)CCOC(C)(C)C2)cc1 (stereo not given)	2.4	6.0	0.1	1.6	5.9	1.0	.
O=C(Nc1cc(S(=O)(=O)N2CCCC2)ccc1OCC(F)(F)F)c1ccccc1F	5.5	-0.3	0.9	-0.5	1.6	5.7	.
Cn1nnnc1SCC1=C(C(=O)O)N2C(=O)C(NC(=O)C3CC3c3ccccc3)C2SC1 (stereo not given)	-2.6	6.7	0.9	44.2*	-3.3	2.4	6.3
Nc1nnc(SCC(=O)NCCOc2ccccc2)s1	5.7	3.8	-4.1	3.3	-4.0	6.0	.
CCOC(=O)c1c[nH]c2c(C(=O)c3ccccc3)cc(Cl)cc2c1=O	0.2	-2.2	.	-6.2	.	.	.
N/C(Cc1ccc([N+](=O)[O-])cc1)=N\OC(=O)c1ccc2ccccc2c1	8.1	-0.3	20.5	61.9*	-4.1	-2.6	53.7*
CCOC(=O)c1c(CC(C)C)csc1/N=C/C1C(=O)CCCC1=O	-1.5	13.5	5.9	33.4*	2.6	3.1	25.1
CC(CNC(=O)COC(=O)c1ccco1)c1ccccc1 (stereo not given)	2.9	0.1	1.5	57.1*	.	7.5	48.0*
O=C(CC12CC3CC(CC(C3)C1)C2)NCC(=O)N1CCCC1	0.5	8.4	12.6	75.3*	0.0	-3.2	70.6*
COc1ccc(C(=O)CSc2nc(C)cc(C)n2)cc1C	5.8	2.6	10.9	41.8*	0.6	-6.6	1.8
N#Cc1cc([N+](=O)[O-])cnc1NCC(O)CO (stereo not given)	-4.1	2.8	0.7	13.4	-0.7	2.5	.
COc1ccc(NS(=O)(=O)c2cccc(C(=O)NNC(=O)NCCCl)c2)cc1	6.4	-0.2	6.4	-5.2	1.2	-0.2	.
C=CCSC1=N/C(=C\c2cc(OC)c3c(c2)OCO3)C(=O)S1	6.9	-1.4	4.4	42.3*	-0.9	8.0	43.1*
O=C1C=CC(=O)C(CNc2ccc(C(=O)OCc3ccccc3)cc2)=C1	15.1	8.0	.	58.9*	.	.	37.0*
O=C(COC(=O)c1cc(Br)ccc1O)Nc1ccc2c(c1)OCO2	-1.4	2.3	4.7	36.8*	.	-5.7	17.7
CC1CCCC(C)N1C(=O)COC(=O)c1ccco1 (stereo not given)	10.9	5.7	-3.0	31.1*	.	.	4.0
COc1ccc(C2CC(c3ccccc3)=NN2C(=O)COC(=O)c2cc(S(=O)(=O)N3CCOCC3)ccc2F)cc1 (stereo not given)	-5.0	6.2	2.4	48.5*	-2.6	4.7	50.5*
COc1cccc(/C=C2\SC(=S)N(C(Cc3ccccc3)C(=O)O)C2=O)c1 (stereo not given)	-0.5	4.6	3.4	32.7*	-6.7	-1.3	16.1
N#CC1=C(S)N(c2ccc(F)cc2)C(c2cccs2)NC1=O (stereo not given)	7.7	16.6	.	1.0	.	.	.
COc1cc(/C=C/C(=O)OCC(=O)NCc2ccccc2OC)ccc1O	14.7	11.1	8.8	49.7*	3.6	18.8	48.7*
Cc1cc(C)cc(C(=O)NC(=S)Nc2ccc3c(c2)OCCO3)c1	-4.5	-0.8	-1.9	4.3	-2.5	-3.3	.
COc1cccc(C(=O)Nc2cccc(NC(=O)c3ccccc3Cl)c2)c1	-9.6	-4.4	3.5	-3.5	-4.8	0.7	.

From PubChem
